Screening results: PubChem, National Center for Advancing Translational Sciences (NCATS)
Only some compounds are listed: those with a hit (about 0.77% of all), similar ones and a draw of the others.
RE007 growth inh – less growth of the S. pombe RE007 Vpr strain | 360,000 compounds, 0.21% hits | Potency, µM (top dose mostly 92.2 µM), for the others: top-dose activity change, negative = less growth, hits mostly inhibitors | S. pombe RE007 Vpr strain, BacTiter-Glo ATP luminescence, 24 h; active = well fitted falling curve with a large enough effect; inconclusive = small, poorly fitted or top-dose-only effect; inactive = no such curve, though single readings can be large or run the other way; also: % is scaled to controls: 0 for no effect and ±100 for the full control effect; nearly all actives have a fitted effect of over 50% in size
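Fission yeast strain RE007, carrying one chromosomally integrated HIV-1 vpr copy, was seeded at OD 0.01 in PMG+AL medium with 23 nL pinned compound. After 24 h at 30 °C and 99% humidity, viability was read by BacTiter-Glo luminescence.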
TbPYK inhibitor – T. brucei pyruvate kinase inhibition; 410,000 compounds, 0.12% hits; TbPYK enzyme, Kinase-Glo Plus ATP luminescence, 45 min; Q57TT1; AID 624173; Potency, µM (doses to about 76.8 µM), inactives show top-dose activity, negative = inhibition, actives largely listed as inhibitors; also: % is scaled to controls: 0 for no effect and ±100 for the full control effect; nearly all actives have a fitted effect of over 50% in size
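Activity of T. brucei pyruvate kinase was followed by Kinase-Glo Plus luminescence after the enzyme reacted 45 min at room temperature with 130 uM ADP (final) and substrate. Test compounds were added before ADP at multiple concentrations.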
NS1 inh – inhibitors of influenza NS1 protein function. Potency, µM (doses to about 46.1 µM), inactives show top-dose activity, positive = more growth. 270,000 compounds, 0.4% hits; calls by dose curve; also: actives are rising curves; nearly all actives have a fitted effect of over 50% in size
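Compounds were scored for reversing the slow growth caused by influenza A NS1 in S. cerevisiae, measured by optical density at 600 nm. Assay medium contained 2% galactose at pH 6.0; NS1-free yeast of the same strain were the positive control.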
LmPK inh – LmPK (Leishmania mexicana) enzyme inhibition; AID 1721; 290,000 compounds, 0.37% hits; purified LmPK, Kinase-Glo ATP luminescence, 1 h; Q27686; Potency, µM (top dose mostly 57.5 µM), for inactives: at the highest dose activity change, negative = inhibition, hits mostly inhibitors; also: % is scaled to controls: 0 for no effect and ±100 for the full control effect
Target sequence (Q27686 whole entry, looked up): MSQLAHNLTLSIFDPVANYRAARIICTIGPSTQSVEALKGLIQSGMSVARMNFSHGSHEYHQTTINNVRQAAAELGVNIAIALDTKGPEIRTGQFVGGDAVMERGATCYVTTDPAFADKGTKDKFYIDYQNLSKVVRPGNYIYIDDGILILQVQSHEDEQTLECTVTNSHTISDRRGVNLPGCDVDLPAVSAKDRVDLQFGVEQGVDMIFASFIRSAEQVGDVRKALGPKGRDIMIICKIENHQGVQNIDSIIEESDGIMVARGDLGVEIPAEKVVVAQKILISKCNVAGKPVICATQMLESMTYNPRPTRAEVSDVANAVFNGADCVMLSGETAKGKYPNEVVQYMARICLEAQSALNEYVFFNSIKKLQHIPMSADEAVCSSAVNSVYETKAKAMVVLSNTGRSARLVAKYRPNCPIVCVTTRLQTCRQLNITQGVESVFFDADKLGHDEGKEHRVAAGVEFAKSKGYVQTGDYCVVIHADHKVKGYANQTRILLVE
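Kinase-Glo luminescence read after 1 h RT reaction of 0.1 nM LmPK with 0.5 mM PEP and 0.1 mM ADP. Activity scaled between uninhibited and enzyme-free controls.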
The depositor's hits bear a star; ! = not confirmed by another sample. Unless noted, calls follow the shape of the dose curve; as a rule, active = well fitted curve in the direction sought with a large enough effect; inconclusive = small, poorly fitted or top-dose-only effect, or another doubt; inactive = no such curve, though single readings can be large; an effect the other way counts as inactive or inconclusive. Potency is read from the fitted curve at half-maximal effect.

Nc1ccc2nc(-c3ccccn3)[nH]c2c1 was read as RE007 growth inh -18%, TbPYK inhibitor -14%, NS1 inh 7% and LmPK inh 20µM*.
`CCOC(=O)Nc1ccc(NCc2ccc(F)cc2)nc1N` gave RE007 growth inh -12%, TbPYK inhibitor 32µM*! and NS1 inh inconclusive.
Screening COc1cc(NC(=O)c2cccnc2)ccc1-c1cc2ccccc2oc1=O returned LmPK inh 7%.
For Cc1[nH]nc2c1C(c1ccc(F)cc1)C(C#N)=C(N)O2 (stereo unspecified) the results were RE007 growth inh 2%, TbPYK inhibitor 9%, NS1 inh 5% and LmPK inh -4%.
Screening CSCCC(NC(=O)[C@H](Cc1c[nH]c2ccccc12)NC(=O)CNC(=O)[C@H](CCSC)NC(=O)[C@H](Cc1ccc(OS(=O)(=O)O)cc1)NC(=O)[C@@H](N)CC(=O)O)C(=O)N[C@@H](CC(=O)O)C(=O)N[C@@H](Cc1ccccc1)C(N)=O (stereo partly specified) returned TbPYK inhibitor 3%.
`Cn1c(=O)c(C(=O)NNC(=O)c2cccc(Cl)c2)c(O)c2ccccc21` gave RE007 growth inh 13µM*, TbPYK inhibitor 0%, NS1 inh -29% and LmPK inh 2%.
COc1cc(OC)c(C2CC(=O)N3CN(c4ccc(C)cc4)CSC3=C2C#N)cc1OC (stereo unspecified) was read as RE007 growth inh -6%, TbPYK inhibitor 1.6µM*, NS1 inh -143% and LmPK inh 8%.
Screening CO[C@@H]1[C@@H]([C@H](C)[C@@H]2O[C@@]3(CC[C@@](C)([C@H]4CC[C@@](C)([C@H]5O[C@H]([C@H]6O[C@](C)(O)[C@H](C)C[C@@H]6C)C[C@H]5O[C@H]5C[C@@H](OC)[C@H](OC)[C@@H](C)O5)O4)O3)C[C@@H](O)[C@@H]2C)O[C@@](O)(CC(=O)O)[C@H](C)[C@H]1OC returned TbPYK inhibitor 0%.
O=C1CC(N2CCCCC2)C(=O)N1c1ccccc1 (stereo unspecified) was read as RE007 growth inh 40µM*, TbPYK inhibitor 2%, NS1 inh -40% and LmPK inh 1%.
`O=C(NCc1ccco1)c1cc2ccc(O)cc2oc1=O` gave RE007 growth inh 35µM*, TbPYK inhibitor inconclusive, NS1 inh -232% and LmPK inh 14µM*.
`N/C(=N\OC(=O)c1ccco1)c1ccccn1` gave RE007 growth inh -7%, TbPYK inhibitor inconclusive, NS1 inh -4% and LmPK inh 13µM*.
Screening COc1ccc(NC(=S)Nc2ccc(S(=O)(=O)N3CCCCC3)cc2)cc1 returned RE007 growth inh -10% and TbPYK inhibitor -17%.
Screening COc1ccc(NC(=O)/C(Cl)=C(/Cl)S(=O)Cc2ccccc2)cn1 (stereo unspecified) returned RE007 growth inh 45µM*, TbPYK inhibitor -5%, NS1 inh -175% and LmPK inh 2%.
CCOC(=O)CNC(c1ccccc1)c1cc(Br)ccc1NC(=O)c1cccc(Cl)c1 (stereo unspecified) was read as TbPYK inhibitor -6%.
Screening CCOC(=O)c1ccc(N/C=C/C(=O)c2ccco2)cc1 returned RE007 growth inh -3%, TbPYK inhibitor -11%, NS1 inh -69% and LmPK inh 14µM*.
`CC(=O)O[C@H]1C[C@@H]2CC[C@@H]3[C@H](CC[C@]4(C)[C@H](OC(C)=O)[C@@H](N5CC[N+](C)(C)CC5)C[C@@H]34)[C@@]2(C)C[C@@H]1N1CC[N+](C)(C)CC1` gave TbPYK inhibitor -8%.
Screening Clc1nssc1=Nc1nncs1 returned RE007 growth inh -1% and TbPYK inhibitor 5µM*.
For COc1ccc(-c2cc(C(F)(F)F)nc(SCCC(=O)Nc3ccc(F)cc3F)n2)cc1 the results were TbPYK inhibitor 7%.
`Cc1snc(SCC(=O)c2ccc([N+](=O)[O-])cc2)c1C#N` gave RE007 growth inh inconclusive, TbPYK inhibitor 35µM* and LmPK inh -2%.
`CCCCCCOc1ccc(N2C(=O)CC(N3CCC(C(=O)OCC)CC3)C2=O)cc1` (stereo unspecified) gave RE007 growth inh 5%, TbPYK inhibitor -4%, NS1 inh -1% and LmPK inh 3%.
For COc1cc(NC(=O)NS(=O)(=O)c2ccc(C)cc2)cc(OC)c1 the results were RE007 growth inh 15%, TbPYK inhibitor -3%, NS1 inh 1µM* and LmPK inh 8%.
Screening CC(C)(C)c1cc(NCCCn2ccnc2)n2ncc(-c3ccc(Cl)cc3)c2n1 returned RE007 growth inh 22µM*, TbPYK inhibitor -3%, NS1 inh -39% and LmPK inh 1%.
Cc1ccsc1C(=O)OCc1csc(-c2ccccc2)n1 was read as RE007 growth inh -13%, TbPYK inhibitor -23%, NS1 inh -57% and LmPK inh 16µM*.
`CCN(CCCNC(=O)c1cc2cc3ccc(OC)cc3nc2s1)c1ccccc1` gave TbPYK inhibitor 1%.
For Cc1ccc(C)c(Cn2nnc(C(=O)NCc3ccc(Cl)cc3Cl)c2N)c1 the results were TbPYK inhibitor -3%.
`O=C(Nc1nc(-c2ccc(Cl)cc2Cl)cs1)C1CCCO1` (stereo unspecified) gave RE007 growth inh 16µM*, TbPYK inhibitor -1%, NS1 inh -6% and LmPK inh 0%.
